Target: PALB2
Test: pooled miR-30 sensor sort-seq; sequence = guide strand
Settings: shRNA
Also: reference of the scale not given here.

Sequence | sensor-assay potency score (higher = more potent)
TAACATAATATTCTGCAGGAAA | -1.13
TAAATTTTTACTTGCATCCTTA | 0.122
TACAGCATCACACCCACGCTGA | -0.615
TTTGCTACTGATTTCTTCCTGT | 0.661
TATAGCTTTATTTACAAGGAGG | -1.15
TTCTTGAACTTGGTTGTCCTGT | 0.276
TACATGGCTCTTTACAACCGGC | -0.961
TTTGTATAGGTAATCCTCCTGG | 0.029
TTAGGAATGTATCAACACCTTT | -0.84
TTCCTGTGTATCTTCTACCAGG | -0.953
TTGAATAAATAATTTTTCGTGC | -0.674
TTGTTCTAACATAATATTCTGC | -0.275

Target: PALM2-AKAP2
Test: as above
Settings: shRNA

Sequence | sensor-assay potency score (higher = more potent)
TTGAATGGCATTCTGCACCAGG | -0.555
TCTGGCAACATCATTATCCAGG | -0.478
TTTTAGATTTGTGTGTCTCATA | -0.987
TTTCTCATGCTCGTCATCCTCA | 0.127
TTGACAGATCTTGAGAACTGAT | -0.51
TTGTCAATCATGCTTGCGCGTT | -1.12
TTGTTCTTTCTCATGCTCGTCA | 0.379

From the OligoGym collection
